Source: PubChem BioAssay (National Center for Advancing Translational Sciences (NCATS))
Compounds with a hit are over-represented: about 19% of the library has one in this group of screens.
TDP1 cell noCPT: qHTS for Inhibitors of human tyrosyl-DNA phosphodiesterase 1 (TDP1): qHTS in cells in absence of CPT; Potency, µM (doses to about 46.2 µM), inactives show top-dose activity change, negative = growth inhibition, hits mostly inhibitors; DT40 Tdp1-/- hTDP1 cells, no CPT, ATP luminescence, 48 h; 15% of 420,000 active; also: nearly all actives have a fitted effect of over 55% in size
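Readout: luminescence from CellTiter-Glo after 30 min in the dark at RT. Cells: DT40 Tdp1-/- with stable hTDP1, 400/well. Exposure: compounds alone, ≥48 hr, 37 °C.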
HT1080 IDH1KD tx: qHTS for induction of synthetic lethality in tumor cells producing 2HG: qHTS for the HT-1080-IDH1KD cell line; 2% of 360,000 active; Potency, µM (top dose mostly 46.1 µM), without a hit: at the top dose activity, negative = toxicity, actives largely listed as cytotoxic; AID 686971, 2013; HT-1080 IDH1 knockdown viability, ATP luminescence, 48 h;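 also: 0% = DMSO wells and -100% = cell-free medium wells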
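% activity derives from luminescence (CellTiter-Glo), normalised to DMSO and no-cell wells. HT-1080-IDH1KD cells, 750/well, had 48 h compound exposure at 37 °C.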
HT1080-NT tox: qHTS for induction of synthetic lethality in tumor cells producing 2HG: qHTS for the HT-1080-NT fibrosarcoma cell line. HT-1080-NT fibrosarcoma viability, CellTiter-Glo ATP luminescence, 48 h. Potency, µM (doses to about 46.1 µM), for the others: at the top dose activity, negative = less viability, most hits filed as cytotoxic. 1.6% of 360,000 active;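 also: NT is the 2HG producing partner of a matched IDH1 knockdown line; 0% = DMSO-treated cells and -100% = media-only wells without cells; nearly all actives have a fitted effect of over 55% in size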
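HT-1080-NT; 750 cells/well; 5% FBS RPMI; 48 h compound, 37 degrees C; CellTiter-Glo luminescence; curve fitting and curve-class assignment.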
TDP1 cell CPT: qHTS for Inhibitors of human tyrosyl-DNA phosphodiesterase 1 (TDP1): qHTS in cells in presence of CPT; chicken DT40 Tdp1-/-;hTDP1 cells + 20 nM CPT, ATP luminescence, 48 h; Potency, µM (titrated, usually from 46.2 µM), for the others: at the top dose activity change, negative = growth inhibition, hits mostly inhibitors; 12% of 420,000 active; AID 686979, 2013; also: nearly all actives have a fitted effect of over 55% in size
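Chicken DT40 Tdp1-/- cells stably complemented with human TDP1 were seeded at 400 cells/well in medium containing 20 nM camptothecin, exposed to pin-transferred compounds, and grown at 37 °C for at least 48 hr. Viability was read as ATP luminescence.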
KB-3-1 cytotox: qHTS assay for MDR1-selective chemotherapeutics: Primary screen using the parental adenocarcinoma cell KB-3-1; KB-3-1 viability, CellTiter-Glo ATP luminescence, 72 h; Potency, µM (titrated, usually from 46.1 µM), hits mostly cytotoxic; 1.4% of 400,000 active; also: nearly all actives have a fitted effect of over 60% in size
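Cells are dispensed, compounds pinned in, plates held at 37 °C for 72 h, then CellTiter-Glo is added and luminescence read after 10 minutes. Cell line: parental KB-3-1 in phenol-red-free DMEM, 10% FBS.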
KB-V1 MDR tox: qHTS assay for MDR1-selective chemotherapeutics: Primary screen using the drug-selected MDR subline cells KB-V1. KB-V1 MDR cells viability, CellTiter-Glo, 72 h. Potency, µM (series often up to 46.1 µM), actives largely listed as cytotoxic. 3.4% of 400,000 active. AID 1347076, 2019; also: nearly all actives have a fitted effect of over 60% in size
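KB-V1 cells (P-gp-expressing MDR subline of KB-3-1) in phenol-red-free DMEM with 10% FBS were exposed to library compounds over a concentration series for 72 h at 37 degrees C. Viability read by CellTiter-Glo luminescence; concentration-effect curves fitted after normalization.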
Active calls of the source: *; i = inactive; ? = inconclusive; · = no result given; [ ] = dose if it differs, or a comment. Calls follow the shape of the dose curve; as a rule, active = well fitted curve in the direction sought with a large enough effect; inconclusive = small, poorly fitted or top-dose-only effect, or another doubt; inactive = no such curve, though single readings can be large; an effect the other way counts as inactive or inconclusive. Unless noted, % is scaled to controls: 0 for no effect and ±100 for the full control effect; potency is read from the fitted curve at half-maximal effect.

SMILES | TDP1 cell noCPT | HT1080 IDH1KD tx | HT1080-NT tox | TDP1 cell CPT | KB-3-1 cytotox | KB-V1 MDR tox
O=c1c2ccccc2oc2ccc(-c3ccc4cc[nH]c4c3)cc12 | ? | 9% | 0% | ? | i | i
COc1ccc(Cn2c(=O)c3oc4ccccc4c3n(CC(=O)Nc3c(C)cccc3C)c2=O)cc1 | 5.8µM* | · | · | 7.3µM* | · | ·
O=C(NCC1CCCO1)c1ccc(-c2ccccc2Cl)o1 (stereo unspecified) | -23% | 2% | 0% | -31% | i | i
COc1ccc(C(=O)N2CCC3(CCCN(Cc4ccc(C#N)cc4)C3)CC2)cc1 | 18µM* | · | · | -26% | · | ·
Cc1cccc(CN2CCC(C(=O)Nc3ccc(Oc4cccnc4)cc3)CC2)c1 | ? | 2% | -5% | ? | · | ·
O=C(Cn1cnc2sc(-c3ccccc3)cc2c1=O)NCc1ccco1 | 5.8µM* | ? | ? | 6.5µM* | 18µM* | ?
CCOc1ncccc1C(=O)OCC(=O)Nc1cc(C(C)(C)C)ccc1OC | -20% | 6% | 7% | -18% | i | i
CN1C(=O)c2ccccc2C(C(=O)O)C1c1cccc(F)c1 (stereo unspecified) | 26µM* | 13% | 26% | ? | i | i
COc1ccc(NC(=O)c2nnn(CC(=O)Nc3cc(C)cc(C)c3)c2N)c(OC)c1 | -20% | · | · | -15% | i | i
COc1ccc(/C=N/N2C(=N)SCC2=O)cc1 | 0% | 1% | 2% | -15% | 7.3µM* | 2.6µM*
CN1OC[C@@H]2CN(S(=O)(=O)c3cccc4ccccc34)[C@H](c3ccc(-c4cccnc4)cc3)C[C@@H]21 | 18µM* | -9% | -14% | ? | i | i
O=c1oc2cc(O)ccc2cc1-c1nc(-c2ccc(Cl)c(Cl)c2)cs1 | -7% | · | · | 0% | i | i
Cc1ccc(NC(=O)c2c([N+](=O)[O-])c(C(C)(C)C)nn2C)c(C)c1 | 1% | 10% | 19% | 0% | i | i
Cc1ccc(NC(=O)c2sccc2SCc2cccc(C(F)(F)F)c2)cc1 | 18µM* | ? | -5% | 18µM* | i | ?
COc1ccc(Nc2c(-c3ccc(C)o3)nc3ccc(Cl)cn23)cc1 | 18µM* | · | · | 7.3µM* | i | i
COCC(=O)N(C)C[C@H]1Oc2cc(C#Cc3cccnc3)ccc2S(=O)(=O)N([C@H](C)CO)C[C@H]1C | ? | -1% | 2% | -5% | i | i
Cc1ccc(-c2nc3c(C)cc(Br)cn3c2Cc2cccc(F)c2)cc1 | ? | 10% | 16% | ? | ? | ?
Cc1ccc(C(C)NC(=O)/C(C#N)=C\c2c(C)[nH]c3ccccc23)cc1 (stereo unspecified) | -22% | ? | ? | ? | i | 12µM*
CCC(CC)CN1CCC(CN2C(=S)NC[C@@H]2[C@@H](C)CC)CC1 | -8% | 8% | 4% | 11% | i | i
CC1=NN(c2ccccc2)C(=O)/C1=C/C=C/c1ccccc1 | 2.6µM* | 9.2µM* | 3.3µM* | -76% | ? | ?
COc1ccc(OC)c(S(=O)(=O)N2CCN(CC(O)COc3ccccc3)CC2)c1 (stereo unspecified) | -28% | -10% | -4% | -1% | i | ?
CC(C)N1C[C@@H](Sc2ccccn2)C[C@H]1C(=O)Nc1ccc2c(c1)Nc1ccccc1CC2 | -10% | · | · | 11%[9.04 µM] | · | ·
Cc1nnc(-c2ccccc2)c(=O)n1/N=C/c1c(O)ccc2ccccc12 | 5.2µM* | ? | ? | 4.1µM* | ? | 2.9µM*
CC(C)c1cnc2c(c1SCC(=O)Nc1ccc(C(N)=O)cc1)c(=O)n(C)c(=O)n2C | ? | · | · | -28% | · | ·
O=S(=O)(Nc1ccc(-c2ccc(N3CCCC3)nn2)cc1)c1ccc(Br)cc1 | ? | · | · | ? | i | i
SMILES | TDP1 cell noCPT | HT1080 IDH1KD tx | HT1080-NT tox | TDP1 cell CPT | KB-3-1 cytotox | KB-V1 MDR tox
Cc1ccc(SCc2c(-c3ccccc3)nn(C)c2Cl)cc1 | 16µM* | -20% | -6% | ? | i | i
CCOC(=O)C1=C(CSc2nc3c(cc2C#N)CN(C)CC3)OC(N)=C(C#N)C1c1ccc(F)cc1 (stereo unspecified) | ? | -7% | 0% | ? | i | i
Cc1cc(CNC(=O)COc2ccc(F)cc2)c2ccccc2n1 | 21µM* | -2% | -6% | ? | i | i
CCC(=O)c1ccc(OCC(O)CNCc2ccc(F)cc2)cc1 (stereo unspecified) | -35% | -7% | -5% | -10% | i | ?
COc1cc(NC(=O)c2cccnc2Sc2ccc(Cl)cc2)cc(OC)c1OC | ? | -11% | -12% | ? | i | 5.2µM*
COc1ccc(-c2cn3cccnc3n2)cc1NC(=O)Nc1cc(C)ccc1C | ? | · | · | ? | i | i
CCCN(CCC)c1nc(NC2CCN(C(=O)OCC)CC2)nc(OC)n1 | 21µM* | ? | ? | 16µM* | ? | 16µM*
COc1cccc(N2CCN(c3ncnc4c3c(-c3ccccc3)cn4-c3ccc(C)cc3)CC2)c1 | -1% | · | · | 3% | · | ·
COc1cccc(Cn2c(=O)n(CCc3ccccc3)c(=O)c3c2c2cc(OC)ccc2n3C)c1 | -21% | · | · | 1% | i | i
CNc1ccc2nnc(C(F)(F)C(F)(F)C(F)(F)F)n2n1 | -6% | 5% | 10% | 9% | i | ?
Cc1cc(C)n(-c2nc3cc(Cl)ccc3nc2N2CCN(c3cccc(C)c3C)CC2)n1 | -15% | · | · | -18% | i | i
CCc1ccc(OCC(=O)NNC(=O)c2cnccn2)c(Br)c1 | 8.2µM* | ? | ? | 5.8µM* | ? | i
Cc1nc(C(F)(F)F)nc(Nc2ccc(N=Nc3ccccc3)cc2)c1C#N | -5% | 15% | 5% | -10% | i | i
CCOC(=O)C1=C(O)/C(=C\c2cc(C)n(-c3ccc(F)cc3)c2C)N=C1C | 15µM* | 22% | 9% | ? | i | i
